Compound activity deposited in PubChem by several laboratories.
Shown are actives, neighbours in structure and some others; about 2.5% of the full set was active somewhere.
ATG4B inhibitor = ATG4B (human) cysteine protease inhibition; Q9Y4P1; ATG4B cleavage of LC3-PLA2, NBD-HPC fluorescence, 1 h; inhibition, % at 8.33 µM; 340,000 compounds, 0.51% hits; in the data active = inhibition above about 40%
Target sequence (Q9Y4P1 whole entry, looked up): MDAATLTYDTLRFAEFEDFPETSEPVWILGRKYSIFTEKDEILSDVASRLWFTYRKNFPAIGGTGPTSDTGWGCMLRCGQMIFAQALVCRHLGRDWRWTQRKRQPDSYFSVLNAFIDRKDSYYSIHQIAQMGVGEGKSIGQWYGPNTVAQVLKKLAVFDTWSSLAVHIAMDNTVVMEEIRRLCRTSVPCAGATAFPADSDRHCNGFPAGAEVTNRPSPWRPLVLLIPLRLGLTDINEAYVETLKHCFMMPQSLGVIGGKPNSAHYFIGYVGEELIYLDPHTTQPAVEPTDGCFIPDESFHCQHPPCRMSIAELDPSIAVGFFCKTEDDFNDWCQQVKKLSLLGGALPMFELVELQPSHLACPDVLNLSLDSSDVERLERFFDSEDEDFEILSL
Efflux pump inh = blocks antifungal efflux pumps in multiplex yeast assay; S. cerevisiae Candida pump triplex, Nile Red efflux; inhibition, % at 10 µM; 330,000 compounds, 0.44% hits;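 active = plate passing quality check with inhibition over a set limit, or well fluorescence over plate mean plus 4 SD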;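 note: Nile Red retained in pooled yeast measured as flow cytometry median fluorescence; higher means more Nile Red kept so more efflux inhibition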
V-ATPase pHluor = yeast V-ATPase proton transport regulation by pHLuorin; 350,000 compounds, 0.37% hits; response, % at 10 µM; S. cerevisiae, pHLuorin cytosolic pH fluorescence; in the data active = response mostly above about 7.3%, no sharp cut-off; inactive = mostly below about 5.4%; note: actives read high
Mot1-301 SUMO = SUMOylation pathway inhibition by Mot1-301 growth rescue | 320,000 compounds, 1% hits | S. cerevisiae Mot1-301 growth rescue, ATP luminescence, 38.5C; percent above DMSO median, 100 means doubled | growth rescue, % at 18.8 µM;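 active = every valid replicate shows activation above 250% relative to neutral control wells; inactive = the rest, any valid replicate at or below 250%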
AI-2 QS mod = modulators of Vibrio harveyi AI-2 quorum sensing system; Vibrio harveyi JMH597 AI-2 luminescence/OD600 ratio, 9 h; active compounds read low; strain lacks LuxN and CqsS sensors; 0 = neutral-control median; activity change, % at 7.5 µM; 300,000 compounds, 0.4% hits; AID 2094; in the data active = activity change below about -75%, passing the limit was not always enough;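 note: luminescence divided by OD600 gain over 9 h not by final OD600 alone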
Yeast Mot1 SUMO = inhibits SUMO pathway, affecting Mot1-301 yeast growth. shares compounds with Mot1-301 SUMO. S. cerevisiae Mot1-301 galactose growth, ATP luminescence, 24 h; -100 = growth of slx-deleted rescue strain. growth activity, percent, % at 42 µM. 2,300 tested, under 10 active;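 active = Signal drops as the depositor expects, and the fitted half-maximal dose is no more than ten times the top valid tested dose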;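 note: more negative values mean stronger growth rescue toward the control strain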
Of the large screens only hits and unclear results are named; the others gave an inactive call (follow-up assays come after a bar, where shown).

CCOc1cc(C2C3=C(CC(C)(C)CC3=O)N(C)C3=C2C(=O)CC(C)(C)C3)ccc1O	none
O=C(NCc1cccc(Cl)c1)c1ccncc1	none
Cc1ccc(C)n1-n1cnc2sc3c(c2c1=O)CCCCC3	Mot1-301 SUMO 595.6 | Yeast Mot1 SUMO inactive
O=C(O)c1ccc(COCC(F)(F)C(F)F)o1	none
CC1O[C@@H](OC2C(COC3OC(CO)C(O)[C@H](O)C3O)OC(OC3CC[C@]4(C)C(CC[C@@]5(C)[C@@H]4CC=C4[C@@H]6CC(C)(C)CC[C@]6(CO)C(O)C[C@]45C)C3(C)C)C(O)C2O)C(O)C(O)C1O (stereo not given in full)	none (no result: AI-2 QS mod)
CCCOc1ccccc1C1NC(=O)NC(C)=C1C(=O)OCc1ccccc1 (stereo not given)	Mot1-301 SUMO 735.0 | Yeast Mot1 SUMO inactive
Cc1cc(=O)oc2ccc(OC(=O)CC(C)C)cc12	Mot1-301 SUMO 810.2 | Yeast Mot1 SUMO inactive
COc1ccc(Cl)cc1NC(=O)CN1CCCC1	none
COc1ccccc1OCCCn1cc(C#N)c2ccccc21	Mot1-301 SUMO 832.2 | Yeast Mot1 SUMO inactive
O=C(c1cc2ccccc2o1)N1CCN(C/C=C/c2ccccc2)CC1	Mot1-301 SUMO 540.8 | Yeast Mot1 SUMO inactive
CC(=O)c1cccc(NC(=O)CN(c2cccc(F)c2)S(C)(=O)=O)c1	Mot1-301 SUMO 681.8 | Yeast Mot1 SUMO inactive
Cc1ccc(NC(=O)C(CC(C)C)NC(=O)C2CCC(C)CC2)nc1 (stereo not given)	Mot1-301 SUMO 634.2 | Yeast Mot1 SUMO inactive
Cc1ccc(-c2ccc(/C=N/n3cnnc3)o2)cc1	Mot1-301 SUMO 505 | Yeast Mot1 SUMO inactive
Nc1cc(C(=O)OCC(=O)N2CCOCC2)ccc1Cl	Mot1-301 SUMO 398.6 | Yeast Mot1 SUMO inactive
COc1c(C(=O)Nc2nnc(C3CC3)s2)csc1Cl	none
CCOc1ccc(NC(=O)C2CC(=O)N3CCCN=C3S2)cc1 (stereo not given)	Mot1-301 SUMO active | Yeast Mot1 SUMO inactive
CCOC(=O)c1cccc(C2=CC(=O)C[C@H](c3ccc(OC)cc3)C2)c1	none (no result: AI-2 QS mod)
CCCCc1n[nH]c(=S)n1Cc1ccc(C)cc1	Mot1-301 SUMO active | Yeast Mot1 SUMO inactive
O=C(OCc1nnc(-c2ccccc2)o1)c1ccc([N+](=O)[O-])o1	Mot1-301 SUMO 743.2 | Yeast Mot1 SUMO inactive
CC(C)n1nnnc1SCC(=O)N1CCN(Cc2ccc3c(c2)OCCO3)CC1	none (no result: AI-2 QS mod)
COC(=O)C1(Cc2cc(-c3ccccc3)no2)CCN(C(=O)OC(C)(C)C)CC1	Mot1-301 SUMO active | Yeast Mot1 SUMO inactive
N#C/C(=N\Nc1ccc(F)cc1)C(=N)N1CCCCC1	none
Cc1onc(-c2ccccc2Cl)c1C(=O)N1C=CC(C(F)(F)F)=NCC1	none
Cc1ccc(NC(=O)c2ccc(S(=O)(=O)N3CCCCC3)cc2)nc1	none (no result: AI-2 QS mod)
Nc1cc(C(=O)OCC(=O)N2CCN(C(=O)COC(=O)c3ccc(Cl)c(N)c3)CC2)ccc1Cl	none (no result: Efflux pump inh, Mot1-301 SUMO, AI-2 QS mod)
COc1ccccc1NC(=O)CSc1nc2ncccc2[nH]1	none
CCC1CCCCN1C(=O)CSc1nc2c([nH]c3ccccc32)c(=O)n1C (stereo not given)	Mot1-301 SUMO 631.1 | Yeast Mot1 SUMO inactive
CC(C)C(=O)Nc1cccc(-c2nc3ncccc3o2)c1	Mot1-301 SUMO active | Yeast Mot1 SUMO inactive
CC(C)C(=O)Nc1ccc(-c2nc3cccnc3o2)cc1	Mot1-301 SUMO 665.8 | Yeast Mot1 SUMO inactive
CCOc1ccc(-c2c(C(=O)N/N=C/c3ccncc3)nnn2-c2nonc2N)cc1	Mot1-301 SUMO 396.2 (no result: AI-2 QS mod) | Yeast Mot1 SUMO inactive
CC(=O)c1cccc(NC(=O)CCn2c(=O)oc3ccccc32)c1	none
Cc1ccc(C)c(NS(=O)(=O)c2cc3c4c(c2)CC(=O)N4CCC3)c1	none
Cc1cc(/C=C2\NC(=S)NC2=O)c(C)n1-c1cccnc1	none
O=C(O)CSc1ncnc2sc(-c3ccccc3)cc12	Mot1-301 SUMO 525.3 | Yeast Mot1 SUMO inactive
